Measurements: PubChem BioAssay (Tox21)
Where “and” joins values, the source holds several entries; their conditions need not be identical. Equal values may be shown once. Results filed as inconclusive are left out. Values without a mark were called inactive. Calls of active or inactive are those of the source. Calls follow the shape of the dose curve; as a rule, active = well fitted activation curve with a large enough effect in the repeat runs; inconclusive = weak or mixed curves; inactive = no such curve, though single readings can be large or run the other way.

Experiment: qHTS assay for small molecules that induce genotoxicity in human embryonic kidney cells expressing luciferase-tagged ATAD5 (AID 651632); also: nearly all actives have a fitted effect of over 15% in size
Conditions: HEK293T ATAD5-luciferase induction, 16 h; series mostly up to 83.3 µM; activation: at the top concentration
Text: U.S. Tox21 Program National Center for Advancing Translational Sciences [NCATS] NIH Chemical Genomics Center [NCGC] U.S. Environmental Protection Agency [EPA] National Institutes of Environmental Health Sciences [NIEHS] National Toxicology Program [NTP] U.S. Food and Drug Administration [FDA] Tox21 Assay Overview: As cancer cells divide rapidly and during every cell division they need to duplicate their genome by DNA replication. The failure to do so results in the cancer cell death. Based on this concept, many chemotherapeutic agents were developed but have limitations such as low efficacy and severe side effects etc. A new cell based assay was developed to find the compounds that effectively block DNA replication either by directly damaging DNA or by inhibiting other cellular mechanisms. Enhanced Level of Genome Instability Gene 1 (ELG1; human ATAD5) protein levels increase in response to various types of DNA damage. Using a luciferase reporter-gene tagged with ATAD5, a cell-based assay [developed by Kyungjae Myung, NHGRI, NIH] was used to measure the induction of ATAD5 in human embryonic kidney cells (HEK293T). So, increase in luciferase activity can be used to identify the compounds that cause genetic stress.
Tox21 Assay Protocol Summary: For genotoxicity screening, 2,000 cells in 5 uL/well were dispensed into white, solid-bottom 1536-well plates using a Multidrop Combi (Thermo Scientific) dispenser. Following transfer of 23 nL compound or DMSO vehicle by a pin tool, the plates were incubated 16 hr at 37C and 5% CO2. 5 ul Amplite (AAT Bioquest, Inc.) was then added to each plate and following 30 min incubation at room temperature, luciferase activity was quantified on a ViewLux CCD-based plate reader.
% is scaled to controls: 0 for no effect and ±100 for the full control effect; potency is read from the fitted curve at half-maximal effect.

Structure (SMILES) | activation | Potency
O=C(/C=C/c1ccccc1)OCCCc1ccccc1 | 2.79% | –
Fc1ccccc1[C@@H](F)COC1CCC(Nc2ncnc3[nH]ncc23)CC1 (stereo not given in full) | -12.9% | –
CC(C)(C)CC(C)(C)c1ccc(OCCO)cc1 | – | inactive
NC(=O)Cn1c(=O)cc(CCN2CCN(c3nccc4sccc34)CC2)c2ccc(F)cc21 | -9.83% | –
CCC(=O)OC/C=C/c1ccccc1 | -0.288% | –
CC(Cl)C(Cl)Cl (stereo not given) | 1.56% | –
Cc1cnc(C)c(C)n1 | -2.67% [at 95.3 µM] | –
Cc1c(C(=O)NN2CCCCC2)nn(-c2ccc(Cl)cc2Cl)c1-c1ccc(Cl)cc1 | -8.48% | –
O=[N+]([O-])c1cccc(S(=O)(=O)NCCNS(=O)(=O)c2cccc([N+](=O)[O-])c2)c1 | -1.42% | –
C=CCCCCCCCCCCCCCCCC | 2.36% [at 8.08 µM] | –
CN1CCN(c2c(F)cc3c(=O)c(C(=O)O)cn4c3c2OCN4C)CC1 | 0.552% | –
CCCCCCOC(=O)C(C)C | 4.19% | –
CC[C@H](NC(=O)c1cc(F)ccc1NS(=O)(=O)c1cccc2cccnc12)c1ccccc1 | -7.62% | –
COc1ccc(CCC(=O)c2c(O)cc(O[C@@H]3O[C@H](CO)[C@@H](O)[C@H](O)[C@H]3O[C@@H]3O[C@@H](C)[C@H](O)[C@@H](O)[C@H]3O)cc2O)cc1O | 0.32% | –
CCCCCCCCCCCCCCCCBr | 2.22% [at 39.1 µM] | –
CCCCOC(=O)CCS | -2.29% | –
O=C(O)Cc1ccc(-c2ccccc2)cc1 | -0.547% [at 39.1 µM] | –
CCC(C)=O | -4.58% | –
CC(=O)CC(c1ccc([N+](=O)[O-])cc1)c1c(O)c2ccccc2oc1=O (stereo not given) | -0.682% [at 39.1 µM] | –
Brc1cc(-c2ccc(Br)c(Br)c2Br)cc(Br)c1Br | 0.5% | –

Structure (SMILES) | activation | Potency
CC[C@@H]([C@H](C)O)n1ncn(-c2ccc(N3CCN(c4ccc(OC[C@@H]5CO[C@@](Cn6cncn6)(c6ccc(F)cc6F)C5)cc4)CC3)cc2)c1=O | -4.58% | –
c1ccc(COCc2ccccc2)cc1 | -2% [at 95.3 µM] | –
C=CC(C)(O)CCCC(C)CCCC(C)CCCC(C)C (stereo not given) | 3.33% | –
CCCc1c(OCCCOc2ccc(OCC(=O)O)cc2)ccc(C(C)=O)c1O | 1.79% | –
CC(C)C(OC(=O)c1ccccc1)C(C)(C)COC(=O)c1ccccc1 (stereo not given) | -5.66% | –
CCC(C(=O)OCCN(CC)CC)c1ccccc1 (stereo not given) | 2.87% | –
CC1=NN(c2ccc(C(=O)O)cc2)C(=O)C1 | -2.18% | –
CC(C)CCCCCOC(=O)CCCCC(=O)OCCCCCC(C)C | 2.99% | –
CCCCCCOC(=O)CCCCCCCC(=O)OCCCCCC | 2.93% | –
N#C/C(=C1/SC[C@@H](c2ccc(Cl)cc2Cl)S1)n1ccnc1 | – | inactive
COc1ccccc1N=Nc1c(S(=O)(=O)O)cc2cc(S(=O)(=O)O)cc(NC(C)=O)c2c1O | -5.71% | –
O=C(CCCCCCC(=O)Nc1ccccc1)NO | – | 2.11 µM (active) and 1.68 µM (active)
c1cc[c]([Bi]([c]2ccccc2)[c]2ccccc2)cc1 | -2.12% | –
COc1cc2ncnc(Nc3ccc(F)c(Cl)c3)c2cc1OCCCN1CCOCC1 | -7.66% | –
O=C(CCC1CCN(Cc2ccccc2)CC1)c1ccc2c(c1)NCCCC2 | -5.32% | –
CC(N)CN (stereo not given) | 4.39% [at 95.3 µM] | –
CC1CC(O)CC(C)(C)C1 (stereo not given) | – | inactive
COCC(O)CO (stereo not given) | 1.8% [at 95.3 µM] | –
CC(=O)[C@H]1CC[C@H]2[C@@H]3C=CC4=CC(=O)CC[C@@]4(C)[C@@H]3CC[C@]12C | -8.93% [at 39.1 µM] | –
CN(C)C(=O)Nc1ccc(Oc2ccc(Cl)cc2)cc1 | -6.47% | –
